In the library only some 19% were active in any assay of this set; here they are far more common.
Pf growth 96h – inhibits malaria parasite growth, 96 h; Potency, µM (top dose mostly 28.7 µM), without a hit: at the top dose activity change, negative = inhibition, most hits filed as inhibitors; 320,000 compounds, 6.9% hits; AID 504834; P. falciparum luciferase reporter growth, 96 h; further: potency means the concentration at half of the fitted maximal effect; on the % scale 0 is the no-effect control and ±100 the full control effect
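Two-generation exposure (96 h) targets delayed-death phenotype. Reporter parasites carrying integrated firefly luciferase, in red cells at 2% hematocrit and 0.05% parasitemia final, kept at 37 C, 5% CO2; luminescence loss indicates inhibition.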
Pf growth 48h – inhibits P. falciparum growth in the first generation, 48 h; P. falciparum luciferase growth in erythrocytes, 48 h; Potency, µM (series often up to 28.7 µM), inactives show at the top dose activity change, negative = inhibition, hits mostly inhibitors; 310,000 compounds, 5.9% hits; AID 504832; further: potency means the concentration at half of the fitted maximal effect; on the % scale 0 is the no-effect control and ±100 the full control effect
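First compound was added to culture medium, then infected red cells at 0.1% parasitemia and 2% hematocrit (final). After incubation at 37 C under 5% CO2, luciferase detection reagent was dispensed and light output recorded.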
SARS PLpro yeast – SARS-CoV PLP inhibition in yeast; S. cerevisiae expressing SARS-CoV PLpro, growth rescue; Potency, µM (titrated, usually from 32.9 µM), without a hit: top-dose activity, positive = growth rescue, usual class: activators; 330,000 compounds, 0.19% hits; calls by dose curve; further: potency means the concentration at half of the fitted maximal effect; 0% is about no effect; nearly all actives have a fitted effect of over 55% in size
Shiga toxin inh – Shiga toxin inhibition; Vero cells, Shiga toxin protein synthesis inhibition reporter; inhibition, % at 38.7 µM; 290,000 compounds, 9.2% hits; in the data active means inhibition mostly above about 28%, no sharp cut-off; inactive means mostly below about 43%; further: 0% is about no effect
AMA1-RON2 inh – disrupts binding of P. falciparum AMA1 to RON2 | AlphaScreen AMA1-biotinylated RON2 peptide binding | Potency, µM (titrated, usually from 58.2 µM), for inactives: at the highest dose activity change, negative = inhibition, hits mostly inhibitors | 360,000 compounds, 0.2% hits | AID 720542;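 further: potency means the concentration at half of the fitted maximal effect; 0% = vehicle wells and -100% = peptide control; nearly all actives have a fitted effect of over 45% in size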
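AMA1 (3D7) with his tag at 25 nM final met compounds first, then biotinylated RON2 peptide at 25 nM; detection used donor plus acceptor beads, 10 µg/mL apiece, read by AlphaScreen after 30 min at room temperature.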
CHX counter – counter-screen for Shiga toxin inhibitors: cycloheximide protein synthesis inhibition; max response, %; cell reporter, cycloheximide protein synthesis inhibition counterscreen; AID 2314; 300,000 compounds, 12% hits; in the data active means max response mostly above about 13%, no sharp cut-off; inactive means mostly below about 14%; further: read at 38.3 µM for the half of the compounds with a filed dose; 0% is about no effect
Active calls of the source: *; i = inactive; ? = inconclusive; nt = no result shown; [ ] = remark or other dose. Unless noted, the call rests on the fitted dose curve; in most records, active means well fitted curve in the direction sought with a large enough effect; inconclusive means small, poorly fitted or top-dose-only effect, or another doubt; inactive means no such curve, though single readings can be large; an effect the other way counts as inactive or inconclusive.

SMILES	Pf growth 96h	Pf growth 48h	SARS PLpro yeast	Shiga toxin inh	AMA1-RON2 inh	CHX counter
O=C(Nc1ccccc1)c1c(F)cccc1F	nt	43%	2%	43	1%	17
CC(C)(C)SCCNC(=O)/C=C/c1ccc(F)cc1	-5%	?	7%	115*	-10%	51*
CCC(C)(C)C1CCC2(CC1)NC(=O)N(CC(=O)NCCOc1ccccc1)C2=O (centres undefined)	?	?	-4%	nt	-6%	nt
N#C/C(=C\Nc1ccc2cn[nH]c2c1)c1nc(-c2ccc(Cl)cc2)cs1	4.1µM*	?	1%	-9	9%	-13
CCOC(=O)C1=NN(C(=O)c2cccc(Br)c2)C(O)(C(C)(C)C)C1 (centres undefined)	6%	?	0%	74*	nt	20*
CC(C)(C)C1CCc2[nH]c3ccccc3c(=O)c2C1 (centres undefined)	?	0.52µM*	-42%	9	-2%	13
COc1ccc(OCCSc2nc(C)c(Cc3ccccc3)c(=O)[nH]2)cc1	-3%	26%	-1%	-15	-1%	-2
COc1cc2cc[n+](Cc3ccc([N+](=O)[O-])cc3)cc2cc1OC	3.3µM*	4.7µM*	2%	4	1%	-5
CC1Cc2ccccc2N1C(=O)CCN1C(=O)C2C3C=CC(C3)C2C1=O (centres undefined)	9%	8%	5%	2	-10%	14
Brc1ccc(-c2cn3nc4c(nc3n2)CCCC4)cc1	nt	252%	1%	122*	30%	46*
CCOC(=O)CNC(=O)COc1ccc(Cl)cc1Br	10µM*	5%	-1%	-9	1%	-3
O=C(CNC(=O)c1ccc(Cl)cc1)c1ccccc1	nt	nt	nt	nt	4%	nt
CC(C)(C)c1ccc(C(=O)n2cnc3ccccc32)cc1	?	16%	-5%	64*	-15%	30*
O=C(NNC(=O)c1ccc2c(c1)OCO2)NC12CC3CC(CC(C3)C1)C2	-28%	42%	4%	-5	37%	-3
CCCCc1cc(=O)oc2cc(O)ccc12	?	?	1%	21	11%	4
CC(C)Oc1ccc(CN2CCCC(CO)(Cc3ccccc3)C2)cc1CO (centres undefined)	-18%	6%	-2%	nt	14%	-2
CCN(CC)S(=O)(=O)c1ccc(OC(C)C)c(NC(=O)C2=COCCO2)c1	8.3µM*	?	-2%	nt	32%	nt
O=C(COC(=O)c1ccc(S(=O)(=O)NCc2ccco2)cc1)NC1CCCCC1	11%	nt	9%	-2	-17%	3
CC(=O)Nc1sc(NC(=O)c2ccco2)nc1-c1cccs1	25%	13%	0%	-5	3%	-2
O=C1C2CC=CCC2C(=O)N1c1ccc(NCCc2ccc(O)cc2)c([N+](=O)[O-])c1 (centres undefined)	?	4%	-25%	63*	?	33*
CCOC(=O)c1c(CSc2cccs2)n(C)c2cc(Br)c(O)c(CN(C)C)c12	15%	13µM*	0%	15	-34%	-2
CC(=O)Nc1ccc(S(=O)(=O)N(c2cccnc2)S(=O)(=O)c2ccc(NC(C)=O)cc2)cc1	-2%	-5%	18%	-2	11%	-2
Cc1sc2nc(N3CCOCC3)[nH]c(=O)c2c1-c1ccccc1	-27%	-1%	6%	-5	2%	-4
N#CC1=C(N)Oc2cc(Nc3ccccc3)ccc2C1c1ccncc1 (centres undefined)	44%	?	?	-16	30%	-3
CC(=O)c1sc(NC(=O)c2cccc(C)c2)nc1C	i	284%	-2%	68*	-1%	43*
SMILES	Pf growth 96h	Pf growth 48h	SARS PLpro yeast	Shiga toxin inh	AMA1-RON2 inh	CHX counter
CC1Cc2ccccc2N1C(=O)C(C)n1cc(C(F)(F)F)cc(Cl)c1=O (centres undefined)	?	?	-1%	nt	-6%	nt
CSc1cccc(NC(=O)CN(C)S(=O)(=O)c2ccc(C)cc2)c1	59%	-11%	-3%	-5	-3%	-7
O=C(Nc1ccc(OCC(=O)N2CCOCC2)cc1)Nc1cccc(Cl)c1	-23%	-11%	-1%	39*	-1%	14*
CCOc1cc(/C=C2/SC(=Nc3ccccc3)N(Cc3cccnc3)C2=O)ccc1OCC#N	2.1µM*	?	3%	29	-4%	-3
CCn1ncc(C2=NOC(C(=O)Nc3cccnc3)C2)c1C (centres undefined)	-23%	-1%	14%	13	-8%	19*
Cc1cc(/C=C2\C(=O)NC(=O)N(Cc3ccccc3Cl)C2=O)c(C)n1-c1ccc(C(=O)O)cc1	1.9µM*	7%	0%	3	-3%	-3
COc1ccc2[nH]c(=O)c(CN(Cc3cccs3)C(=S)Nc3cccc(C)c3)cc2c1	?	15µM*	-2%	-5	-9%	-1
O=C(O)CCc1nc2cc3ccccc3cc2[nH]1	-5%	7%	-1%	13	-5%	7
O=C(Nc1ccc2nc(-c3ccccn3)[nH]c2c1)C1CCCCC1	13%	14%	-9%	57*	69%	36*
O=C(Nc1ccccc1C(=O)Nc1nnc(C(F)(F)F)s1)c1ccccc1Cl	4.7µM*	?	-1%	8	0%	11
COc1ccc(OCCSc2ncccn2)cc1	?	194%	-5%	113*	?	46*
CN(C)CCCNC(=O)c1ccc(Cl)c(S(=O)(=O)N2CCCCCC2)c1	?	?	0%	nt	-8%	nt
O=C(C[C@@H]1C/C=C\C[C@H](NC(=O)OCC2c3ccccc3-c3ccccc32)C(=O)OC[C@H]2CCCN2C1=O)NCCO	nt	nt	8%	nt	22%	nt
CC(C)(C)c1ccc(C(=O)N2CCC(=O)N(C(CO)Cc3ccccc3)CC2)cc1 (centres undefined)	?	-20%	18%	2	4%	-3
O=S(=O)(NNc1ncc(C(F)(F)F)cc1Cl)c1ccccc1	72%	24%	19%	nt	101%	nt
CCN(CC)CCNCC(O)(c1ccc(Cl)cc1)c1ccc(Cl)cc1	12µM*	?	-1%	-18	13%	-3
Cc1cc(C)n(-c2nnc(N3CCN(c4ccc(F)cc4)CC3)nn2)n1	0.37µM*	?	-1%	-4	-6%	29
CCOc1ccccc1OCCCC(=O)Nc1sccc1C(N)=O	?	12µM*	-1%	9	6%[11.6 µM]	7
Nc1nc(SCc2ccc(Br)cc2)n[nH]1	7%	43%	-1%	53*	14%	27*
CCCCC12CN3CC(C)(CN(C1)C31C(=O)N(C)c3ccc(C)cc31)C2=O (centres undefined)	32%	3%	12%	11	0%	-1
Cc1ccc(-c2cc(=O)c3ccccc3[nH]2)cc1	?	?	-28%	112*	-1%	29*

Compound activity (PubChem)
